Test results as given in ChEMBL document CHEMBL2218924, “A broad activity screen in support of a chemogenomic map for kinase signalling research and drug discovery” (Biochem J, 2013).

What was measured:
[1] = biological target: Ephrin type-A receptor 7 (Homo sapiens) (UniProt Q15375); details: at 1 µM
[2] = biological target: Ephrin type-A receptor 7 (Homo sapiens) (UniProt Q15375); details: at 10 µM
[3] = biological target: T1, Ephrin type-B receptor 1 (Homo sapiens) (UniProt P54762); details: at 1 µM
T1 sequence (whole entry): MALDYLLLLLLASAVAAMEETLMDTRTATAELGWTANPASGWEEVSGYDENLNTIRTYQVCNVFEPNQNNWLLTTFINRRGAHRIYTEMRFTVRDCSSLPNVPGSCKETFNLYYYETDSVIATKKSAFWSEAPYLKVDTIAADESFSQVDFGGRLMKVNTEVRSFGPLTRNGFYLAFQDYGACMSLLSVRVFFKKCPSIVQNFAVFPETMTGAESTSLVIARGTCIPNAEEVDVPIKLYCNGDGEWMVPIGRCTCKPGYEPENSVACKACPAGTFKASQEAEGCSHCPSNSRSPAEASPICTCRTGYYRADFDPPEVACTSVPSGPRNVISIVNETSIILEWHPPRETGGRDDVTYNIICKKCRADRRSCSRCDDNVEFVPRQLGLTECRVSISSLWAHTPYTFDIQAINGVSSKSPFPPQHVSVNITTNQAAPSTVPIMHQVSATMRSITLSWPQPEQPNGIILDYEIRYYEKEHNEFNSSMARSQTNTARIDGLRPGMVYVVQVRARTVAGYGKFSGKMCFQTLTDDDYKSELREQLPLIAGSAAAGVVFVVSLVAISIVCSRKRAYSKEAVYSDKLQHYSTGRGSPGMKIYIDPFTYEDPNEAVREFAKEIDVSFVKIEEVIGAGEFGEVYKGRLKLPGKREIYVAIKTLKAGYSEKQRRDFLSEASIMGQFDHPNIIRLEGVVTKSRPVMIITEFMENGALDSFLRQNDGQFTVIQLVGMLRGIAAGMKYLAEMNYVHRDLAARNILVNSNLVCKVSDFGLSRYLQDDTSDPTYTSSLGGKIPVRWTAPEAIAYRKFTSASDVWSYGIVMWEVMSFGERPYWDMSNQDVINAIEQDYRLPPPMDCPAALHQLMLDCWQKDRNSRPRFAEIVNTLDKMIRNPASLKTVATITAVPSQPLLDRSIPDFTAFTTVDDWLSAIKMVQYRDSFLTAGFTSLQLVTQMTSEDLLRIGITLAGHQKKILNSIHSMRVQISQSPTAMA

[4] = biological target: T1, Ephrin type-B receptor 1 (Homo sapiens); details: at 10 µM
[5] = biological target: T2, Ephrin type-B receptor 3 (Homo sapiens) (UniProt P54753); details: at 1 µM
T2 sequence (whole entry): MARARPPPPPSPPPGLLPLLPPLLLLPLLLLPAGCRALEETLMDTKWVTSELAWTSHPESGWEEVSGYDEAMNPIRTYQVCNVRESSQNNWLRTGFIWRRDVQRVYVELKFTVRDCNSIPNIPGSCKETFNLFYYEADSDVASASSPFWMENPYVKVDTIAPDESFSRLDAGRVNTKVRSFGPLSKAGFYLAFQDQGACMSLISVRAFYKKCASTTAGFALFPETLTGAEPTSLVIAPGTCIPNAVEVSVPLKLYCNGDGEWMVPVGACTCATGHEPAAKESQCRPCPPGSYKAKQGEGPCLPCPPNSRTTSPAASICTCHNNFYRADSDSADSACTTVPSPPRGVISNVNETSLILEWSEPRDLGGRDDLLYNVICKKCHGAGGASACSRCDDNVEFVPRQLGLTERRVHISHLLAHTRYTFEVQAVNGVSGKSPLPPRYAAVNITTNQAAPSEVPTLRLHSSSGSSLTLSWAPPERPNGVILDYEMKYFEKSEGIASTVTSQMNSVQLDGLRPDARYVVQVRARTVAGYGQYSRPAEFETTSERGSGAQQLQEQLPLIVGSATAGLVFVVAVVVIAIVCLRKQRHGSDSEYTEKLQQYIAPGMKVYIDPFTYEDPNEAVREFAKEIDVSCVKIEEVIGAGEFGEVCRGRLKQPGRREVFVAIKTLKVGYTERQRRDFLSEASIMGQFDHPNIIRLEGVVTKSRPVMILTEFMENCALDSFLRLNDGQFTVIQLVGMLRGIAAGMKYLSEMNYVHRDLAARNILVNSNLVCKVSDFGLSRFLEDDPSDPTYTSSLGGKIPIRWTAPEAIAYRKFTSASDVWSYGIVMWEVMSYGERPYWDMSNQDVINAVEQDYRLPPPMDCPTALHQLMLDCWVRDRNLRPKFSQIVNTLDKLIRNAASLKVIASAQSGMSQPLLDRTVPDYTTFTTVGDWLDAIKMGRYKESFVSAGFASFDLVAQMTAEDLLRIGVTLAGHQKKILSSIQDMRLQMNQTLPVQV

[6] = biological target: T2, Ephrin type-B receptor 3 (Homo sapiens); details: at 10 µM
[7] = biological target: T3, Ephrin type-B receptor 4 (Homo sapiens) (UniProt P54760); details: at 1 µM
T3 sequence (whole entry): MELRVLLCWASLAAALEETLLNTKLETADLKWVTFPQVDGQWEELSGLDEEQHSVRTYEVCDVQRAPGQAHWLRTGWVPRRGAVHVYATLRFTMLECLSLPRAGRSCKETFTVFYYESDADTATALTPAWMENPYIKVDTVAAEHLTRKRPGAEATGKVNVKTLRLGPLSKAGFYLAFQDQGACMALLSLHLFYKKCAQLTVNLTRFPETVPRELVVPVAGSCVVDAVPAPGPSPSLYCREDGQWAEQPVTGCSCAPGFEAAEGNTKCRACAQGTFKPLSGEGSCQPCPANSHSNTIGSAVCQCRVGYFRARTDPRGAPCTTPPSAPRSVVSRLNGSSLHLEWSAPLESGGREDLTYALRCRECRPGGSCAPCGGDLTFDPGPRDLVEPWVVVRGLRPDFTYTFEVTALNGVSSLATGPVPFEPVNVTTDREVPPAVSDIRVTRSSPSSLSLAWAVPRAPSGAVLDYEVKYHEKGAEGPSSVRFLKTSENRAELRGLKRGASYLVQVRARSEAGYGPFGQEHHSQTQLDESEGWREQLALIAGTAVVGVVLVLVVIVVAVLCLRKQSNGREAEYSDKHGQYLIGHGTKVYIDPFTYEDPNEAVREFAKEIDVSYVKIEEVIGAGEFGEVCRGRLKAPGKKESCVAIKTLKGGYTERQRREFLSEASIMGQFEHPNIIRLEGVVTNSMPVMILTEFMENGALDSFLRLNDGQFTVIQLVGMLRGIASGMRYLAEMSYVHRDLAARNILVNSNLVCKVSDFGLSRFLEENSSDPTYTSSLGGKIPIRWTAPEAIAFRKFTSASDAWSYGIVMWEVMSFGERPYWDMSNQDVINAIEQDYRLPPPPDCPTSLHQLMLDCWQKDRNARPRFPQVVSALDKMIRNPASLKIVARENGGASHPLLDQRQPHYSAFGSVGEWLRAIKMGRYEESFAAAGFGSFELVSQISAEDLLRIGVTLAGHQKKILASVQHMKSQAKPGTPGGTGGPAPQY

[8] = biological target: T3, Ephrin type-B receptor 4 (Homo sapiens); details: at 10 µM
[9] = biological target: Receptor tyrosine-protein kinase erbB-4 (Homo sapiens) (UniProt Q15303); details: at 1 µM
[10] = biological target: Focal adhesion kinase 1 (Homo sapiens) (UniProt Q05397); details: at 1 µM
Chain of Focal adhesion kinase 1 (Homo sapiens) (Q05397 2-1052 limits assumed): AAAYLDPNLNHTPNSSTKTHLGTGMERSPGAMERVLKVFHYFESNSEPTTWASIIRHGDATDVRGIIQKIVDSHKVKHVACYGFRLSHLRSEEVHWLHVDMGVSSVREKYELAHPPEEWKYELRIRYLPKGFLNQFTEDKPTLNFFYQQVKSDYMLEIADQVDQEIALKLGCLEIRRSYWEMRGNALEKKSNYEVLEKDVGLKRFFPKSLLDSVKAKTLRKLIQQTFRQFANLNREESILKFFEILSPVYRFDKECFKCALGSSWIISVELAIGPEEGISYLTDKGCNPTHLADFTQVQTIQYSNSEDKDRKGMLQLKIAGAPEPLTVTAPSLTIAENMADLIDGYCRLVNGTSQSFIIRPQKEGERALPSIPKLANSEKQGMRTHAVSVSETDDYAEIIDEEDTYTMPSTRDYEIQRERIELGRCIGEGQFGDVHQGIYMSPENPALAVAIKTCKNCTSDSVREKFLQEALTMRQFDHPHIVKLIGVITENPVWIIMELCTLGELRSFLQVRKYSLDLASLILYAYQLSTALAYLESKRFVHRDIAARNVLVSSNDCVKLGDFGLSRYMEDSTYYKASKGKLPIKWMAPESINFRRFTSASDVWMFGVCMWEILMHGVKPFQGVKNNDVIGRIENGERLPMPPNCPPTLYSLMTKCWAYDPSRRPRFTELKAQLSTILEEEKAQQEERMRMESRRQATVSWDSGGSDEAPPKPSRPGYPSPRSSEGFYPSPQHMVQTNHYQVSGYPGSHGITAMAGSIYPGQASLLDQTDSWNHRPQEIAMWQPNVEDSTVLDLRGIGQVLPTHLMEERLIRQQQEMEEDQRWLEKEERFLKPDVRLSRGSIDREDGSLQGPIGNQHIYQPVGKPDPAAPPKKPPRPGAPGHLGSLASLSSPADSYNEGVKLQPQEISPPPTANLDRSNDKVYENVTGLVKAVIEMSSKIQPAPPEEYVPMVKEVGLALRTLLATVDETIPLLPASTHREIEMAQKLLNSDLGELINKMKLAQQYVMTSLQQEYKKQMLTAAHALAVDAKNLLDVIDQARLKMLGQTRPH

Chain of Ephrin type-A receptor 7 (Homo sapiens) (Q15375 28-998 limits assumed): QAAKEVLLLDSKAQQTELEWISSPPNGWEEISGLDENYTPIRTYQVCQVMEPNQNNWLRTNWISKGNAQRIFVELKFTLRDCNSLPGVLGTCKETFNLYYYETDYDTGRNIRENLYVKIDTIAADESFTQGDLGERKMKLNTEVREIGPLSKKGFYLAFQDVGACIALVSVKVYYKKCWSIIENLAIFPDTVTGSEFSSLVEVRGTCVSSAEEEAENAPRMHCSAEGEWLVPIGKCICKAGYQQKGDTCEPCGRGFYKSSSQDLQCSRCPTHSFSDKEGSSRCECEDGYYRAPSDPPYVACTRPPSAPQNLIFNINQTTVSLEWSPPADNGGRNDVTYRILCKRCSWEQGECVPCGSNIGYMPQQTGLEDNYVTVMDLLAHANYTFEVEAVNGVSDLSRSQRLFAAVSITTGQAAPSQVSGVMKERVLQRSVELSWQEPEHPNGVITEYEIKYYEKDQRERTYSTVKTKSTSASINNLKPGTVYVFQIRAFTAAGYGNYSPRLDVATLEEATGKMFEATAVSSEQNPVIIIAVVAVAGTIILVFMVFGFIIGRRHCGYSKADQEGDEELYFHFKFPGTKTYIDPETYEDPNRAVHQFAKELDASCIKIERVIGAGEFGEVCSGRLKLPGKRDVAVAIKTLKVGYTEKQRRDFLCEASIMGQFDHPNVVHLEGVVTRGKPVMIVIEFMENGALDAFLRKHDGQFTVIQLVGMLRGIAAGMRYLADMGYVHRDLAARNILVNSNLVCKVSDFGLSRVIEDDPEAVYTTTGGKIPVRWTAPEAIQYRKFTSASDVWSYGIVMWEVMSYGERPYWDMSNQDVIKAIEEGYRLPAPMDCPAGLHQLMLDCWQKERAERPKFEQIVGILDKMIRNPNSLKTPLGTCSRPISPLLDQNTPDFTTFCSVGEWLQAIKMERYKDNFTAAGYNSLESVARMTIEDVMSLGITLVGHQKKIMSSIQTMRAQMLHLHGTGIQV
Chain of Receptor tyrosine-protein kinase erbB-4 (Homo sapiens) (Q15303 whole entry): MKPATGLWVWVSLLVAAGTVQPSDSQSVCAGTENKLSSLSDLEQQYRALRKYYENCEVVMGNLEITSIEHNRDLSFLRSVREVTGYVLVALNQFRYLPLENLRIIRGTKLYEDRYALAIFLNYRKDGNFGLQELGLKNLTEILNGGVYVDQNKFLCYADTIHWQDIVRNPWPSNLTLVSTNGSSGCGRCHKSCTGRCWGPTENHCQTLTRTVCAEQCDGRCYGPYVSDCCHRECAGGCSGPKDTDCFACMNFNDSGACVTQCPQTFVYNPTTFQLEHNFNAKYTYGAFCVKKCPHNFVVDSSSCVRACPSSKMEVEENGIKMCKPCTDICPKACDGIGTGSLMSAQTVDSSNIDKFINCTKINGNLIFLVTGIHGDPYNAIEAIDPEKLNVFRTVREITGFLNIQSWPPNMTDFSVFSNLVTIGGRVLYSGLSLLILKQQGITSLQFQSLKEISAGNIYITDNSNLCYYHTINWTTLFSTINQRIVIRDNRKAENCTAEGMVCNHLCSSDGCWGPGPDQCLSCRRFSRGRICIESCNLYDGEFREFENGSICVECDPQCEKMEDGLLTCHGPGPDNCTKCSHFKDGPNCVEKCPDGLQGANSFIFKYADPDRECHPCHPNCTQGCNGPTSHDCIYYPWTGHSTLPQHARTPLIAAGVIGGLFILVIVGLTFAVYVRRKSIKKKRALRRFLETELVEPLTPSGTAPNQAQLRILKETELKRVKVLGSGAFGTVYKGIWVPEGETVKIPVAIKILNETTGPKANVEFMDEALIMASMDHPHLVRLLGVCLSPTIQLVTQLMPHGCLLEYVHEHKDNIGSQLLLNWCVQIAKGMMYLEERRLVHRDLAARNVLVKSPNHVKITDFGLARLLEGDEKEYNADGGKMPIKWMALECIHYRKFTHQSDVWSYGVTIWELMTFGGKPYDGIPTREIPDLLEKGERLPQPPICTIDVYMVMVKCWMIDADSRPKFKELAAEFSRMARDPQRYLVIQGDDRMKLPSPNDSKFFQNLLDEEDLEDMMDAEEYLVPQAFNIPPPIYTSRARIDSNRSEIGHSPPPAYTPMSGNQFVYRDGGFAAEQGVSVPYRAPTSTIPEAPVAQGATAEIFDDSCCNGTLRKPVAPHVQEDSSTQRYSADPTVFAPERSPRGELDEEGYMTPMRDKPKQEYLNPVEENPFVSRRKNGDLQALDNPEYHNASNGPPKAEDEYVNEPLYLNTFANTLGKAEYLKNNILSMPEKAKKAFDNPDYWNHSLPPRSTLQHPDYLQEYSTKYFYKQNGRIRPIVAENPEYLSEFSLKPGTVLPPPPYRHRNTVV

c1ccc(-c2n[nH]c3c2oc2ccccc23)cc1
residual activity [1]: 96%
residual activity [2]: 78%
residual activity [3]: 99%
residual activity [4]: 90%
residual activity [5]: 93% (inactive)
residual activity [6]: 100%
residual activity [7]: 100%
residual activity [8]: 116%
residual activity [9]: 90%
residual activity [10]: 122%
